Results as given in the supplement of paper PMC3334620.
Over roughly 33,000 sequences, “E-score (-0.5 to 0.5)” has its median near -0.035; the highest 2% begin near 0.35. The list comes from a sample in which the highest values are over-represented; it also holds similar and randomly drawn sequences.

Target: T1, Pdr3 (UniProt P33200)
T1 sequence: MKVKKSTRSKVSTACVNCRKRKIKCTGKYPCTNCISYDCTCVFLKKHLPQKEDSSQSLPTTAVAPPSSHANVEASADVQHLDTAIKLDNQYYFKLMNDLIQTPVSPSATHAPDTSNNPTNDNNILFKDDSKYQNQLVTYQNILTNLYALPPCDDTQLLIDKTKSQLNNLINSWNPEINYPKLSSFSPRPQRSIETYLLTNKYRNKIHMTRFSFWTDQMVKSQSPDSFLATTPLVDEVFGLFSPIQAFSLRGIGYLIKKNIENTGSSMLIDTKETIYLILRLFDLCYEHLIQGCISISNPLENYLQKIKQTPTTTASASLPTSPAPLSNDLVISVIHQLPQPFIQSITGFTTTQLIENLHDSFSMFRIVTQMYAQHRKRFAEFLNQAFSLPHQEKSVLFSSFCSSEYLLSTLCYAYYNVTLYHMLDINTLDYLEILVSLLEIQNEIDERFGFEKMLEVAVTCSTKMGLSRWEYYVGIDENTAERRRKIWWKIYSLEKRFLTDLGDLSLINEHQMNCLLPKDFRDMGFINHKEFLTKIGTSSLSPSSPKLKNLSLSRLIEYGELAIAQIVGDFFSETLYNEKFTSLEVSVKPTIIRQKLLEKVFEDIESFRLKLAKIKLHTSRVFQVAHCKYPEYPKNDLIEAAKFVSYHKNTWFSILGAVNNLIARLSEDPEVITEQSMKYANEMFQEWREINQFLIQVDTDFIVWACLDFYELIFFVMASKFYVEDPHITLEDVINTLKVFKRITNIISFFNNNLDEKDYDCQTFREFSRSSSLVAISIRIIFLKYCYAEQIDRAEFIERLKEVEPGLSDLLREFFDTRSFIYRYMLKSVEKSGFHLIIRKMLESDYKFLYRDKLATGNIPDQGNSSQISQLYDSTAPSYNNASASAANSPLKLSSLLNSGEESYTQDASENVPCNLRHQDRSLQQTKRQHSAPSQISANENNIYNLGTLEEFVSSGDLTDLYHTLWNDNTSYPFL
Test: PBM E-score (8-mer binding enrichment) (E-score (-0.5 to 0.5)); higher = stronger / more preferred TF binding
Settings: protein concentration: 200 nM; construct: GST-full length
Description: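 Universal 'all 10-mer' protein binding microarrays (Agilent AMADID 015681) probed with GST-tagged S. cerevisiae TFs (full-length or DBD) made by in vitro transcription/translation (PURExpress), about 100-200 nM. Bound TF was detected with fluorescent anti-GST. Each ungapped 8-mer (which stands for itself and its reverse complement) is scored by the PBM enrichment score (E-score), a modified Wilcoxon-Mann-Whitney statistic from -0.5 to +0.5, computed with the Universal PBM Analysis Suite. Scale: above 0.35 generally sequence-specific binding.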

Row | Sequence | PBM E-score
1 | AGTGGTTG | -0.00222
2 | CGGACTCA | 0.31
3 | ACGGACTC | 0.205
4 | CCGGAACG | 0.475
5 | CGGAGCGA | 0.378
6 | ATGGCACG | 0.117
7 | CGCCTGCC | -0.0358
8 | GTTCCACA | 0.0178
9 | CGCACCAG | 0.133
10 | GCGCCCAC | -0.0118
11 | AGTGGCGC | 0.153
12 | CATTCTCC | -0.105
13 | GACACGGC | 0.171
14 | TCGGGACA | 0.167
15 | TGGATCAA | -0.168
16 | CAGAACGC | 0.0429
17 | CCGCCCGG | 0.407
18 | CCGTACGA | 0.00505
19 | CGTCCGGA | 0.433
20 | GCGCGGAC | 0.305
21 | TGGATACA | -0.189
22 | CGGAAGTC | 0.421

Row | Sequence | PBM E-score
23 | GCTTCCAA | -0.143
24 | ATCCGAAA | 0.248
25 | GCGGAAAC | 0.415
26 | GCGGAAGA | 0.393
27 | ACTTTCAG | -0.184
28 | GGCCGGAC | 0.216
29 | AGGAAATA | 0.121
30 | ACTCAGCC | -0.146
31 | ATGCTCTC | -0.108
32 | AATCCGCT | 0.16
33 | GAGACCGA | 0.0506
34 | ACCCGTAT | 0.0405
35 | GTCAGATA | -0.0744
36 | TTGGAAAA | -0.141
37 | CCCGCAGG | 0.142
38 | ACCAAAAG | -0.176
39 | CGCGGAGA | 0.415
40 | GCGCGCGA | 0.308
41 | CGAGATAC | 0.128
42 | GACCGGAA | 0.401
43 | ACATATTA | -0.0563
44 | CGGAATGC | 0.434

Row | Sequence | PBM E-score
45 | GACGCGCA | 0.0698
46 | CGGGGAGA | 0.28
47 | GTCCCCGA | 0.166
48 | CCGGCACC | 0.369
49 | ACCTGACT | -0.131
50 | CGGAGCAG | 0.403
51 | AAGTTCCT | 0.0364
52 | ACTATGTA | -0.181
53 | AAGGAAAT | 0.00091
54 | AATCCCGT | 0.409
55 | AGCATTTG | -0.0766
56 | ACCATGGA | -0.151
57 | CCAACTGC | 0.0661
58 | ACGGATAT | 0.305
59 | TGGATCCA | 0.096
60 | CATCCCGA | 0.352
61 | ACGGCACA | -0.0224
62 | AGTGATCA | -0.0706
63 | TATCGGAA | 0.419
64 | TCGGATCA | 0.303
65 | CGACCACA | -0.0427
66 | TATCGGCA | 0.101

Row | Sequence | PBM E-score
67 | AAAGCTTT | 0.00459
68 | AGCCCCAT | -0.0914
69 | ATGTCGGC | -0.0499
70 | AGGGAACA | -0.0421
71 | CGACGGAC | 0.342
72 | GCCGAAAA | 0.276
73 | ACATTCCC | 0.154
74 | ATGAATAC | -0.0134
75 | GTTCGGGA | 0.233
76 | CCTCGAAA | -0.114
77 | ACGCCGGC | 0.385
78 | GGACGGAA | 0.429
79 | ATATCCCA | 0.229
80 | ACTCCGAC | 0.255
81 | CGTTCGAG | -0.0996
82 | AGGAGCCG | 0.0342
83 | GATCCGTA | 0.336
84 | ATCCCGCC | 0.322
85 | CCCCGGGA | 0.417
86 | CTGCGTGC | -0.0812
87 | CGGGGATA | 0.33
88 | CGGGCGGA | 0.383
